The structures appear in SMILES notation. The panel holds about 79,000 compounds, 15% with a hit somewhere; the sample as a whole holds those more often. Values without a mark were called inactive. Calls of active or inactive are those of the source. No stated cut-off is given here; in the data, active means growth inhibition above about 70%; inactive means the rest.

The nature of one test: NCI Yeast Anticancer Drug Screen. Data for the mec2-1 strain (AID 157). The note with it: S. cerevisiae mec2-1 strain, at 50.0 µM, stronger effect = higher value. Put shortly:
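mec2-1 yeast strain, carrying an alteration in DNA damage repair or cell cycle control, was exposed to compounds; growth inhibition was measured relative to vehicle-treated controls.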
On to `C(=C(/C=C/C(=C/c1ccccc1)c1ccccc1)c1ccccc1)\c1ccccc1`, for which the growth inhibition was 13.8%.

`CC1(S)CCC2CC1C2(C)C` (stereo not given): the growth inhibition is -54.1%.

With `N#CCCN(CCC#N)c1ccc(C(=O)NN)cc1`, the growth inhibition was -15.9%.

As for `OCC1NC(CO)C(O)C1O` (stereo not given), the growth inhibition was 8.1%.

As to `COc1ccc(OC)c(NC(=O)Nc2nccs2)c1`, the growth inhibition was 42.9%.

For `N=c1c2ccccc2nc2oc3ccc(Cl)cc3n12`, the growth inhibition was -32.5%.

With `COc1ccc(N)c(OC)c1`, the growth inhibition is -37%.

With `O=C(CC(O)(C(F)(F)F)C(F)(F)F)c1ccc(Cl)c([N+](=O)[O-])c1`, the growth inhibition was 99.2% (active).

Consider `CCCc1cc(=O)oc2c3c(c4c(c12)OC(C)(C)C=C4)O[C@H](C)[C@@H](C)C3O` (stereo not given in full), for which the growth inhibition is 9.3%.

Regarding `CSc1nc(N)c(NS(=O)(=O)c2ccc(NC(C)=O)cc2)c(=O)[nH]1`, the growth inhibition is 1.8%.

Consider `O=C(Nc1ccc([N+](=O)[O-])cc1Cl)c1ccc(C(=O)Nc2ccc([N+](=O)[O-])cc2Cl)cc1`, for which the growth inhibition was -1.75%.

Consider `O=c1oc2ccc(Cl)cc2n1CN1CCOCC1`, for which the growth inhibition was -26.9%.

Regarding `C[N+](C)(CCCN1C(=O)c2cccc3c(Br)ccc(c23)C1=O)Cc1ccc(Cl)c(Cl)c1`, the growth inhibition is 98% (active).

On to `CCCN(CCC)C1=Nc2ccccc2-n2cnnc2C1`, for which the growth inhibition was 3.45%.

For `C1CCC(NCSC2=NCCS2)CC1`, the growth inhibition was -4.7%.

For the compound `N#CCN(CCc1ccccc1)CCc1ccccc1`, the growth inhibition was -9.95%.

With `O=S1(=O)CC2C3CC(Oc4ccccc4)C(C3)C2C1` (stereo not given), the growth inhibition is -6.35%.

For `CC(CO)(CO)N1C(=O)c2cccc3cc([N+](=O)[O-])cc(c23)C1=O`, the growth inhibition was 29.1%.

In the case of `Cc1cc2nc3c(=O)[nH]c(=O)nc-3n(CCN(CCO)CCO)c2cc1Cl`, the growth inhibition was 7.95%.

Consider `NC(=S)SC1=NNC2(C(=O)N1)c1ccccc1-c1ccccc12`, for which the growth inhibition is -33.6%.

Take `CC(=O)OC[C@@]12CC[C@H]3C(C)(C)CCC[C@]3(C)[C@H]1C[C@@H](C1=CC(=O)O[C@H]1O)O2`: the growth inhibition is 91.8% (active).

For `O=C(NC(C(=O)O)c1ccccc1)c1ccc([N+](=O)[O-])cc1` (stereo not given), the growth inhibition is 10.1%.

Take `CSc1nsc(SC)c1C(N)=O`: the growth inhibition was -17.6%.

Turning to `O=C(NC1C=Nc2ccc([N+](=O)[O-])cc2NC1=O)c1ccc(Cl)cc1` (stereo not given), the growth inhibition is 7.8%.

As to `COc1ccc2c(c1)CCCN2S(=O)(=O)c1ccccc1[N+](=O)[O-]`, the growth inhibition is -3.9%.

Regarding `COc1ccc(/C=C(\C(C)=O)C(=O)Nc2ccccc2)cc1`, the growth inhibition was 16.4%.

As for `CC(=O)NC(Cc1ccccc1)c1ccccc1` (stereo not given), the growth inhibition is -8.2%.

As for `N=c1ccc2nc(N)nn(O)c-2c1`, the growth inhibition is 12.1%.

Take `C[n+]1ccccc1C(O)C(O)c1cccc[n+]1C` (stereo not given): the growth inhibition was 1.65%.

On to `Oc1ccccc1-n1nc2ccc3nonc3c2n1`, for which the growth inhibition was -61.1%.

On to `Cc1ccccc1C(=O)NNC(=O)c1ccc2ccccc2c1`, for which the growth inhibition is -9.1%.

In the case of `O=C(O)c1oc2cccc3c2c1CCC3`, the growth inhibition was 1.3%.

Take `CCOC(=O)NCC1(c2ccccc2)CCN(Cc2ccccc2)CC1`: the growth inhibition was -17.6%.

With `NC(=O)c1ccccc1NC(=O)CCCOc1ccccc1`, the growth inhibition was 8.35%.

`CCOC(=O)C(C)C(=O)C(C)C` (stereo not given): the growth inhibition was 0.5%.

With `O=c1c2cnc3c4cccnc4ccc3c2[nH]n1-c1ccccc1`, the growth inhibition is 8.15%.

`Cc1ccc(Sc2cccc3c2C(=O)c2c(Sc4ccc(C)cc4)cccc2C3=O)cc1`: the growth inhibition was 9.05%.

With `CCOC(=O)CNCc1cccc(Cl)c1`, the growth inhibition is 28.4%.

Regarding `CC1(C)CC(=O)C2=C(C1)NC(=S)C(C#N)C2c1ccccc1` (stereo not given), the growth inhibition was -4%.

With `O=COC1CCCCCC1`, the growth inhibition is -28.9%.

A further test in a line: NCI Yeast Anticancer Drug Screen. Data for the sgs1 mgt1 strain (AID 161).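 Further: 0% = growth of cultures given vehicle only.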 The note with it: S. cerevisiae sgs1 mgt1 strain, at 50.0 µM, stronger effect = higher value. In a few lines: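 This yeast growth screen uses a strain with defined DNA-repair lesions; compound-treated growth is compared with vehicle-treated growth.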
As to `C(=C(/C=C/C(=C/c1ccccc1)c1ccccc1)c1ccccc1)\c1ccccc1`, the growth inhibition is -11.7%.

Regarding `CC1(S)CCC2CC1C2(C)C` (stereo not given), the growth inhibition was -35%.

As to `N#CCCN(CCC#N)c1ccc(C(=O)NN)cc1`, the growth inhibition is -3.2%.

Take `OCC1NC(CO)C(O)C1O` (stereo not given): the growth inhibition is 6.5%.

Take `COc1ccc(OC)c(NC(=O)Nc2nccs2)c1`: the growth inhibition was 29.1%.

`N=c1c2ccccc2nc2oc3ccc(Cl)cc3n12`: the growth inhibition was -6.25%.

Regarding `COc1ccc(N)c(OC)c1`, the growth inhibition was -90%.

Take `O=C(CC(O)(C(F)(F)F)C(F)(F)F)c1ccc(Cl)c([N+](=O)[O-])c1`: the growth inhibition was 99.1% (active).

In the case of `CCCc1cc(=O)oc2c3c(c4c(c12)OC(C)(C)C=C4)O[C@H](C)[C@@H](C)C3O` (stereo not given in full), the growth inhibition is -1.45%.

For `CSc1nc(N)c(NS(=O)(=O)c2ccc(NC(C)=O)cc2)c(=O)[nH]1`, the growth inhibition was 9.05%.

Turning to `O=C(Nc1ccc([N+](=O)[O-])cc1Cl)c1ccc(C(=O)Nc2ccc([N+](=O)[O-])cc2Cl)cc1`, the growth inhibition was -1.85%.

For `O=c1oc2ccc(Cl)cc2n1CN1CCOCC1`, the growth inhibition was 1.95%.

On to `C[N+](C)(CCCN1C(=O)c2cccc3c(Br)ccc(c23)C1=O)Cc1ccc(Cl)c(Cl)c1`, for which the growth inhibition was 98.3% (active).

Turning to `CCCN(CCC)C1=Nc2ccccc2-n2cnnc2C1`, the growth inhibition is -25.6%.

For `C1CCC(NCSC2=NCCS2)CC1`, the growth inhibition was 0.05%.

On to `N#CCN(CCc1ccccc1)CCc1ccccc1`, for which the growth inhibition was 13.2%.

As to `O=S1(=O)CC2C3CC(Oc4ccccc4)C(C3)C2C1` (stereo not given), the growth inhibition is -4.2%.

Take `CC(CO)(CO)N1C(=O)c2cccc3cc([N+](=O)[O-])cc(c23)C1=O`: the growth inhibition was 50.1%.

Regarding `Cc1cc2nc3c(=O)[nH]c(=O)nc-3n(CCN(CCO)CCO)c2cc1Cl`, the growth inhibition is 48.3%.

On to `NC(=S)SC1=NNC2(C(=O)N1)c1ccccc1-c1ccccc12`, for which the growth inhibition was 14.2%.

For the compound `CC(=O)OC[C@@]12CC[C@H]3C(C)(C)CCC[C@]3(C)[C@H]1C[C@@H](C1=CC(=O)O[C@H]1O)O2`, the growth inhibition was 91.5% (active).

As to `O=C(NC(C(=O)O)c1ccccc1)c1ccc([N+](=O)[O-])cc1` (stereo not given), the growth inhibition was 13.4%.

As for `CSc1nsc(SC)c1C(N)=O`, the growth inhibition is 15.3%.

As to `O=C(NC1C=Nc2ccc([N+](=O)[O-])cc2NC1=O)c1ccc(Cl)cc1` (stereo not given), the growth inhibition was 7.35%.

For `COc1ccc2c(c1)CCCN2S(=O)(=O)c1ccccc1[N+](=O)[O-]`, the growth inhibition was -17.9%.

In the case of `COc1ccc(/C=C(\C(C)=O)C(=O)Nc2ccccc2)cc1`, the growth inhibition was 22.2%.

For `CC(=O)NC(Cc1ccccc1)c1ccccc1` (stereo not given), the growth inhibition is 11.1%.

With `N=c1ccc2nc(N)nn(O)c-2c1`, the growth inhibition is 2.9%.

For `C[n+]1ccccc1C(O)C(O)c1cccc[n+]1C` (stereo not given), the growth inhibition is 8.85%.

As for `Oc1ccccc1-n1nc2ccc3nonc3c2n1`, the growth inhibition was -38.9%.

For the compound `Cc1ccccc1C(=O)NNC(=O)c1ccc2ccccc2c1`, the growth inhibition is -3.9%.

For the compound `O=C(O)c1oc2cccc3c2c1CCC3`, the growth inhibition is 5.4%.

Regarding `CCOC(=O)NCC1(c2ccccc2)CCN(Cc2ccccc2)CC1`, the growth inhibition is -11.9%.

For the compound `NC(=O)c1ccccc1NC(=O)CCCOc1ccccc1`, the growth inhibition was 16.8%.

On to `CCOC(=O)C(C)C(=O)C(C)C` (stereo not given), for which the growth inhibition was 0.75%.

For `O=c1c2cnc3c4cccnc4ccc3c2[nH]n1-c1ccccc1`, the growth inhibition is 14.2%.

For the compound `Cc1ccc(Sc2cccc3c2C(=O)c2c(Sc4ccc(C)cc4)cccc2C3=O)cc1`, the growth inhibition was -24.5%.

As for `CCOC(=O)CNCc1cccc(Cl)c1`, the growth inhibition is 15.4%.

With `CC1(C)CC(=O)C2=C(C1)NC(=S)C(C#N)C2c1ccccc1` (stereo not given), the growth inhibition was 14.7%.

With `O=COC1CCCCCC1`, the growth inhibition was -11.1%.

The values above are taken from PubChem BioAssay (NCI).
